A short description of assay [1]: qHTS assay to identify small molecule agonists of the constitutive androstane receptor (CAR) signaling pathway - cell viability counter screen (AID 1224836). Note: series mostly up to about 92 µM; nearly all actives have a fitted effect of over 45% in size. The procedure, abridged:
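Cell viability multiplexed with the CAR agonist screen: CellTiter-Fluor fluorescence after 23 hr at 37 C. HepG2-CYP2B6-hCAR cells got compounds at 15 concentrations with PK11195 at 0.75 uM final.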

Assay [2] in a line: qHTS assay to identify small molecule antagonists of the constitutive androstane receptor (CAR) signaling pathway - cell viability counter screen (AID 1224837). Note: series mostly up to about 92 µM; nearly all actives have a fitted effect of over 45% in size. The procedure, abridged:
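Counter screen run in HepG2-CYP2B6-hCAR cells: 4 hr settle, compound titration (15 concentrations) with 50 nM CITCO, 23 hr at 37 C/5% CO2, CellTiter-Fluor fluorescence.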

Assay [3] concerns the target Thyrotropin receptor (Homo sapiens) (UniProt P16473). As to the kind of experiment: qHTS assay to identify small molecule agonists of the thyroid stimulating hormone receptor (TSHR) signaling pathway (AID 1224843; calls by dose curve; note: nearly all actives have a fitted effect of over 45% in size). The procedure, abridged:
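TSHR-HEK293 cells in agonist mode, 30 min room-temperature step, then cAMP measured by competitive HTRF (cAMP-d2 with anti-cAMP cryptate) after 1 h at room temperature. Tested at 15 concentrations in triplicate.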
(In general: In qHTS, concentration-response curves come from the screen itself.)

Assay [4] in a line: qHTS assay to identify small molecule agonists of the hypoxia (HIF-1) signaling pathway - cell viability counter screen (AID 1224844; calls by dose curve; note: nearly all actives have a fitted effect of over 50% in size). The procedure, abridged:
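Cells (HRE-bla ME-180, 2,000 per well) sat 5 hrs at 37C, got compound for 17 hrs, were read for CCF4-AM FRET, and were finally lysed with CellTiter-Glo for a 30 min room-temperature luminescence read.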

The nature of assay [5]: qHTS assay to identify small molecule agonists of H2AX (AID 1224845; active = well fitted activation curve with a large enough effect in the signal ratio in the repeat runs, not every such curve was filed as active; the % refers to the signal ratio). The method in brief:
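Wild-type CHO-K1 cells, plated overnight, exposed 3hr at 37C to 15 concentrations (0.76% DMSO final). Lysed, then HTRF anti-pH2AX (S139) cryptate and anti-H2AX-d2 antibodies, 24 hr room temperature; 665/620 nm emission read.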

A short description of assay [6]: qHTS assay to identify small molecule agonists of H2AX - cell viability counter screen (AID 1224847; calls by dose curve; note: top concentration of the series differs between compounds; nearly all actives have a fitted effect of over 30% in size). The procedure, abridged: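 Counter-screen for viability: CellTiter-Glo ATP luminescence read after 3 h compound treatment (15-point titration, 0.76% DMSO final) of CHO-K1 cells at 37C, with 30 min room-temperature reagent incubation.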
A short description of assay [7]: qHTS RealTime-Glo MT Cell Viability Assay in HepG2 cells - 24 hour (AID 1224867). Note: nearly all actives have a fitted effect of over 50% in size. The procedure, abridged:
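Cells + NanoLuc/prosubstrate dispensed (600 cells/well) → 5 h at 37 C/5% CO2 → compounds in DMSO transferred → 40 h incubation at 37 C, luminescence read at 0, 8, 16, 24, 32, 40 h.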

The nature of assay [8]: qHTS RealTime-Glo MT Cell Viability Assay in HEK293 cells - 32 hour (AID 1224868). Note: top concentration of the series differs between compounds; nearly all actives have a fitted effect of over 50% in size. The procedure, abridged: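 Tox21 10K qHTS, HEK293, 600 cells/well, RealTime-Glo reagent co-dispensed with cells; 5 h preincubation, compound by pintool, 37 C, luminescence at 0–40 h.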
Assay [9] can be described thus: A CellTox Green Cytotoxicity Assay to monitor cytotoxicity in HEK293 cells - 0 hour (AID 1224869). Note: nearly all actives have a fitted effect of over 50% in size. The procedure, abridged: (§1)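 Fluorescence intensity, read at 0, 8, 16, 24, 32 and 40 h of compound treatment, reflected dye binding to DNA of dead HEK293 cells; compounds (23 nL, DMSO) were added 5 h after plating cells with reagent.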
Assay [10] can be described thus: qHTS RealTime-Glo MT Cell Viability Assay in HepG2 cells - 40 hour (AID 1224870). Note: nearly all actives have a fitted effect of over 50% in size. The procedure, abridged:
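HepG2 cells (600/well) mixed with RealTime-Glo MT reagent, settled 5 h at 37 C/5% CO2 before compound addition. Nonlytic NanoLuc luminescence from viable-cell prosubstrate reduction read repeatedly during 40 h treatment at 37 C.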

The nature of assay [11]: A CellTox Green Cytotoxicity Assay to monitor cytotoxicity in HEK293 cells - 40 hour (AID 1224871). Note: nearly all actives have a fitted effect of over 45% in size. The method in brief: as §1
The target of assay [12] is Luciferin 4-monooxygenase (Photinus pyralis) (UniProt P08659). The experiment in a line: qHTS assay to identify small molecule inhibitors of firefly luciferase (AID 1224835). Note: potency is the fitted concentration of half-maximal effect; nearly all actives have a fitted effect of over 25% in size. The procedure, abridged: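 Biochemical qHTS: compounds run as interplate titrations against purified firefly enzyme, with D-luciferin and ATP each at its KM concentration. Light output recorded by CCD imaging.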
Luciferin 4-monooxygenase (Photinus pyralis), sequence (P08659 whole entry, looked up): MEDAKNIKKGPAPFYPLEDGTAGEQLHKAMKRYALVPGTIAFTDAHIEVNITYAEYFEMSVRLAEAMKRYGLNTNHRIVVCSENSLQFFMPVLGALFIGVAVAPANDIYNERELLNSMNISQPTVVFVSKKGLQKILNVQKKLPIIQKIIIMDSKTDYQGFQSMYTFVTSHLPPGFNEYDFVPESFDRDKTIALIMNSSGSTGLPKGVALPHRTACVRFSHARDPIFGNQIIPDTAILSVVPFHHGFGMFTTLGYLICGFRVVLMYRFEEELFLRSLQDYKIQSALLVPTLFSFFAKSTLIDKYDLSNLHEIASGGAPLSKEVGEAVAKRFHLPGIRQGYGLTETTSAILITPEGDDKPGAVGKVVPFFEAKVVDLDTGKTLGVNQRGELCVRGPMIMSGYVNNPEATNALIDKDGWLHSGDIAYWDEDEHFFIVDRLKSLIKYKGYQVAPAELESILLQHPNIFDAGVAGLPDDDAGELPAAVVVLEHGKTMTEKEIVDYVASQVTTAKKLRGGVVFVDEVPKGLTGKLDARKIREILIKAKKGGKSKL

Assay [13] in a line: qHTS assay to identify small molecule antagonists of the estrogen related receptor signaling pathway with the pleiotropic PPARgamma coactivator (PGC) from Tox21 10K library - cell viability counter screen (AID 1224840; active = well fitted cell-killing curve with a large enough effect in the repeat runs, not every such curve was filed as active; note: nearly all actives have a fitted effect of over 40% in size). The procedure, abridged:
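Following seeding of 2,000 PGC/ERR cells/well and 6 hours' incubation, test compounds were delivered in DMSO. The plates then sat 17.5 hours at 37 C before a fluorogenic live-cell protease reagent (CellTiter-Fluor) was read after 30 min.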

Assay [14] has as its target Nuclear receptor subfamily 1 group I member 3 (Homo sapiens) (UniProt Q14994). The experiment in a line: qHTS assay to identify small molecule antagonists of the constitutive androstane receptor (CAR) signaling pathway (AID 1224838).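 Note: HepG2 cells stably expressing hCAR with CYP2B6 luciferase reporter stimulated by CITCO; nearly all actives have a fitted effect of over 40% in size.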 The procedure, abridged: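 Cell line: HepG2 double-stable for hCAR and CYP2B6-2.2kb reporter. Agonist: CITCO, 50 nM final. Compounds: 15 concentrations, 24 h, 37 C. Detection: ONE-Glo luminescence.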

Results filed as inconclusive are left out. Activity calls are given as the source filed them. Unless noted, calls come from the whole dose curve; as a rule, active = well fitted curve in the direction sought with a large enough effect in the repeat runs; inconclusive = weak or mixed curves; inactive = no such curve, though single readings can be large; an effect the other way counts as inactive or inconclusive.

Thyrotropin receptor (Homo sapiens), sequence (P16473 whole entry, looked up): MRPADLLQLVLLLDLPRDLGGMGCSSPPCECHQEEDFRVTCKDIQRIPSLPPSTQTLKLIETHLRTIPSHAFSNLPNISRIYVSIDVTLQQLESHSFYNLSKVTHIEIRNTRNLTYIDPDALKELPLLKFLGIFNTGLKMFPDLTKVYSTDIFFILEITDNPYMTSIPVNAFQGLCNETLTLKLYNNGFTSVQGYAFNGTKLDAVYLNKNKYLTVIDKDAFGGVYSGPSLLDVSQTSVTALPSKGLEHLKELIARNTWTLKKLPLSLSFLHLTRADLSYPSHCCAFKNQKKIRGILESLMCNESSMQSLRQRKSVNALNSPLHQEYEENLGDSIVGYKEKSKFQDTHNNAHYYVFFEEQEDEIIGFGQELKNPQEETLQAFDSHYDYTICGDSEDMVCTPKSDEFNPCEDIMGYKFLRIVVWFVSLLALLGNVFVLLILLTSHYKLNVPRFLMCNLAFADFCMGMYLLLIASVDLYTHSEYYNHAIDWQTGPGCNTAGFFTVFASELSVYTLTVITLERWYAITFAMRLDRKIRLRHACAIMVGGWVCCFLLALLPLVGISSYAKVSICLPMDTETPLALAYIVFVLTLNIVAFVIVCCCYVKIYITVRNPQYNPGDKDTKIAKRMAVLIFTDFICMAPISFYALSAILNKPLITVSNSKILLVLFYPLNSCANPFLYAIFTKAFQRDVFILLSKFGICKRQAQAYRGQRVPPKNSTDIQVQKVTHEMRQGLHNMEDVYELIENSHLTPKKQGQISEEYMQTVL
Nuclear receptor subfamily 1 group I member 3 (Homo sapiens), sequence (Q14994 whole entry, looked up): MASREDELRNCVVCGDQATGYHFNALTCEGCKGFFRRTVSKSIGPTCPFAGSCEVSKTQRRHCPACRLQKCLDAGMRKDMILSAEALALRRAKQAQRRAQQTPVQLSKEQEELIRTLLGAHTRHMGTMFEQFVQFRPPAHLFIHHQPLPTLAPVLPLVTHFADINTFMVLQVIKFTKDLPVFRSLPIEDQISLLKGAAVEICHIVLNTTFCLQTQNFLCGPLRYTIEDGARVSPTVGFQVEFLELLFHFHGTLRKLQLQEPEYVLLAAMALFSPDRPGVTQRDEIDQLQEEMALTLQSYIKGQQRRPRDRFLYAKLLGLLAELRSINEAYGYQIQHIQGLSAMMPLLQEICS

Consider `Cc1ccc(/C(=C\CN2CCCC2)c2ccccn2)cc1`, for which the Potency result in assay [1], in assay [2], in [3], in assay [4], in assay [5] and in assay [6] was “inactive” in each case. The Potency result in assay [7], in [8], in assay [9], in [10] and in assay [11] was “inactive” throughout.

In the case of `CCCCCCCC/C=C\CCCCCCCC(=O)O`, in [12], the Potency is 71.4 µM (active). For the same molecule, the Potency result in assay [1], in assay [2], in [13], in assay [3], in assay [4] and in assay [5] was “inactive” throughout. In addition, the Potency result in [6], in assay [7], in assay [8], in assay [9] and in assay [11] was “inactive” in each case.

`C=C[C@H]1CN2CC[C@H]1C[C@H]2[C@H](O)c1ccnc2ccc(OC)cc12`: the Potency entry in [1], in assay [2], in assay [14], in assay [13], in assay [4] and in [5] was “inactive” in each case. The Potency result in assay [7], in [8], in assay [9], in assay [10] and in assay [11] was “inactive” each time.
